Measured values: ChEMBL document CHEMBL3988442, “University of Dundee, Small-Polar-MMV Screening Library” (2021)
The campaign covered roughly 48,000 compounds. About 13,000 (27%) showed an effect of 50% or more. The list shows a part of the results.

Tested on: Wolbachia pipientis
Test: Anti-Wolbachia Cell-Based Screen
Assay type: functional
Parameters: scale not given: in the data most compounds retested in dose-response had high values
Details: 5 µM

Row | SMILES | Percent Effect
1 | Cc1cc(C)c(C#N)c(N2CCC(Cc3ccccc3)CC2)n1 | -43.81%
2 | O=C1CC[C@H](C(=O)N(Cc2cccc(Br)c2)C2CC2)N1 | 5.086%
3 | O=C(O)C(F)(F)F.O=C(O)C(F)(F)F.O=C1NC2(CCN(Cc3nccs3)CC2)CC1c1ccncc1 (centres undefined) | -14.31%
4 | Cc1cc(=O)n2ncnc2n1CC(O)c1ccccc1 (centres undefined) | -22.33%
5 | O=C(c1ccc2c(c1)[nH]c(=O)n2C1CCCC1)N1CCCSCC1 | -3.459%
6 | CCc1cc(CNC(=O)NCc2ccc(N3CCCCC3)cc2)on1 | -23.7%
7 | CC(O)CN1CCC(CN(C)Cc2cc(C#N)ccc2F)CC1 (centres undefined) | -5.082%
8 | Cc1noc(C)c1CN1C[C@@H](N(C)Cc2ccco2)[C@H]2OCCC[C@H]21.O=C(O)C(F)(F)F.O=C(O)C(F)(F)F | 12.06%
9 | Cc1ccc(C)c(OC2CCN(C(=O)c3ccc(C)[nH]c3=O)CC2)c1 | -1.4%
10 | CC(C)C(C)(C#N)NC(=O)CN1CCCN(Cc2ccccc2F)CC1 (centres undefined) | 1.272%
11 | Cc1ccccc1C(=O)N1CCCn2nnc(Cn3cccn3)c2C1 | -4.319%
12 | COc1ccccc1-c1ccccc1CC1(C(=O)O)CCNCC1 | 100.9%
13 | O=C(COCC1CC1)N1CCCC(n2cccn2)C1 (centres undefined) | 4.687%
14 | Cc1ccc(CN(C)C(=O)Cn2nc(-c3ccc(F)cc3)oc2=O)cc1 | -26.69%
15 | COc1cc(C)ccc1OCC(=O)NS(=O)(=O)c1ccc(Br)s1 | 133.3%
16 | COC(=O)c1cnc(C(=O)N(c2ccc(OC)c(F)c2)C(C)C)cn1 | -7.917%
17 | Cc1cnn(CC2CN(Cc3cccc(OCC(N)=O)c3)CCO2)c1 (centres undefined) | -6.391%
18 | CCS(=O)(=O)Nc1cnn(Cc2cccc(C)c2)c1 | 89.42%
19 | COCCN1CC(C(=O)N(C)Cc2csc(C)n2)CC1=O (centres undefined) | 9.291%
20 | CCc1nc2ccccc2c(=O)n1CC1(O)CCN(S(C)(=O)=O)CC1.Cl | -5.087%
21 | Cc1ocnc1C(=O)N1CCN(Cc2ccccc2)[C@@H]2CS(=O)(=O)C[C@@H]21 | -1.53%
22 | Cc1cc(C(=O)N2CCC3(CC2)C(=O)NCCN3CC(C)C)c(C)o1 | 4.806%
23 | Cn1c(NC(=O)CCS(=O)(=O)C2CCCC2)nc2cc(Cl)ccc21 | 1.786%
24 | CNc1cc(C2CCCN2C(=O)CCc2ccccc2F)ccn1 (centres undefined) | 87.66%
25 | C[C@@H]1CN(C(=O)c2ccncc2)CC[C@@]1(O)C1CCOCC1 | -11.61%

Row | SMILES | Percent Effect
26 | CCc1nc2n(n1)CCCC2NC(=O)Nc1ccc(SC)c(F)c1 (centres undefined) | -17.88%
27 | Cc1cc(C(F)(F)F)nc(CNC(=O)CCn2cccn2)n1 | 103.4%
28 | c1cc(CNCc2ccnc(N3CCOCC3)c2)c2c(c1)OCCCO2 | 13.14%
29 | Cc1ccc(C(=O)N2CCCCC2c2[nH]ncc2S(C)(=O)=O)s1 (centres undefined) | 77.94%
30 | Cc1nnc(NCc2cccc(OCc3ccccn3)c2)c(C#N)c1C | 115.9%
31 | COC(=O)CNC(=O)c1ccc(OC2CCN(S(C)(=O)=O)CC2)c(Cl)c1 | -7.47%
32 | c1ccc(CC2(CNCc3ncc[nH]3)CCC2)cc1 | -10.87%
33 | CC1=N[C@@]2(CC[C@@H]3CN(CC4CC4)C[C@@H]32)C(=O)N1CC(C)C.O=C(O)C(F)(F)F | -11.12%
34 | CCCn1ncc(C(=O)N(Cc2cccnc2)C[C@@H]2CCC(=O)N2)c1C | -6.874%
35 | Cc1nnc(CN2CCN(CC(O)c3cccc(F)c3)CC2)n1C (centres undefined) | 8.346%
36 | O=C(c1cccc(C(F)(F)F)c1)N1CC(=O)N(C2CCC2)CC(O)C1 (centres undefined) | 119.9%
37 | NC(=O)NCC(=O)N1CCCC(c2nccn2Cc2ccncc2)C1 (centres undefined) | -11.58%
38 | O=C(C1=CC2(CCN(CCO)CC2)c2ccccc21)N1CCCC1.O=C(O)C(F)(F)F | -8.81%
39 | Cc1nc(-c2cccc(N3CCC(N4CCCC4)CC3)c2)cs1 | -1.882%
40 | CC(NCc1ccc(OCC(N)=O)cc1)c1ccc(Cl)cc1Cl.Cl (centres undefined) | -2.997%
41 | O=C(NCCc1ccccc1)N1CCC(C2OCCO2)CC1 | 12.73%
42 | COc1cc(C(=O)N2CCCS2(=O)=O)cc(Cl)c1OC | 11.62%
43 | Cl.Cl.Cn1cnc2c(-c3cccnc3)nc(C3CCNCC3)cc21 | -57.7%
44 | Cc1cnc(N2Cc3cnn(Cc4ccc(F)cc4)c3C2)nc1N(C)C | 15.57%
45 | CCn1nc(C(C)C)cc1C(=O)NCc1nc2ccc(OC)cc2[nH]1 | 5.154%
46 | COCC1CN(C(=O)c2cccs2)Cc2nccn2C1 (centres undefined) | -51.2%
47 | COc1ccc(CCC(=O)NCCC2CCCO2)cc1Br (centres undefined) | 4.709%
48 | Cc1ncsc1CNC(=O)CCN1CCN(c2ccccn2)CC1 | -8.127%
49 | CCn1c(C2CCNCC2)nn(CCn2ccc(C)n2)c1=O | 83.74%
50 | CN(C)C[C@]12COC[C@H]1CN(Cc1ccc3c(c1)OCO3)C2.O=C(O)C(F)(F)F.O=C(O)C(F)(F)F | 103.2%

Row | SMILES | Percent Effect
51 | CC(C)N(CCNc1nc(C2CCCC2)nc2c1cnn2C)C(C)C | -18.52%
52 | Cc1cc(C)n(CCC2CC(=O)Nc3cc(O)c(C)cc32)n1 (centres undefined) | -2.617%
53 | CC(C)Cn1nc2ccc(S(=O)(=O)N3CCC(C)CC3)cn2c1=O | 132.8%
54 | c1cnn(-c2ccc(CN3CCOC(Cn4cncn4)C3)cc2)c1 (centres undefined) | -5.555%
55 | CNCC(=O)N1CCCC1c1n[nH]cc1-c1ccccc1F.Cl (centres undefined) | 165.9%
56 | CCN(C(C)=O)C1CCN(c2nccc(CCC(F)(F)F)n2)C1 (centres undefined) | -1.785%
57 | CCCc1nc(N(C)CCN2CCCCCC2)c2cnn(C)c2n1 | 11.67%
58 | Cc1cnn(CC2CCCN2c2ncnc3sccc23)c1 (centres undefined) | -4.98%
59 | CC(C)n1ccnc1CN1CCCN(C(=O)c2nccnc2N)CC1 | 3.581%
60 | CCS(=O)(=O)N1CC[C@H]2C(=O)N(Cc3cccnc3)CCO[C@H]2C1.O=C(O)C(F)(F)F | -12.91%
61 | O=C(CSc1ccc2c(c1)OCCO2)NS(=O)(=O)c1ccccc1Br | -0.599%
62 | CC(C)c1nnc(NCCS(C)(=O)=O)s1 | -6.765%
63 | Cn1ccc(C(=O)NCc2cccc(Cn3ccnc3)c2)cc1=O | 0.02977%
64 | Cc1cccc(OCC(=O)N(Cc2ccncc2)C2CC2)c1 | -0.008091%
65 | Cc1csc(N2CCCN(C(=O)C(C(C)C)n3cncn3)CC2)n1 (centres undefined) | -4.935%
66 | Cc1nc(N(C)CCCc2nccn2C)c2c(C)nn(C)c2n1 | -2.28%
67 | O=C(O)C(F)(F)F.c1cnc(N2CCO[C@H]3CN(CC4CCOC4)C[C@H]32)cn1 (some centres undefined) | 122.8%
68 | NC(=O)N1CC(OCc2cccc3ccccc23)C1 | -8.487%
69 | O=C(CCN1CCOCC1)NC(Cc1ccsc1)c1nccs1 (centres undefined) | 146.7%
70 | COc1ccc(C(C)NCCc2ccc(NC(C)=O)cc2)cc1F (centres undefined) | 98.08%
71 | CC(C)Cc1noc(CN2CCC(NC(=O)c3cccs3)CC2)n1 | 5.621%
72 | COCc1nn(CC2CC2)c2c1CN(C(=O)c1ccno1)CC2 | 1.769%
73 | CNC(=O)C1CCN(c2cc(C3CCNCC3)nc(C)n2)C1 (centres undefined) | 9.34%
74 | COCCN1CCN(C(=O)c2ccccc2C(C)=O)[C@H]2CS(=O)(=O)C[C@H]21 | -3.299%
75 | CC(=O)Nc1ccc(CNC(=O)CNCc2snnc2C)cc1 | -4.998%

Row | SMILES | Percent Effect
76 | O=C(Cc1ccccc1)N1Cc2nccn2CC(CN2CCCC2)C1.O=C(O)C(F)(F)F (centres undefined) | 14.72%
77 | Clc1cccc(OCCCN2CCOC(Cn3cncn3)C2)c1 (centres undefined) | 125.7%
78 | Cc1nnc(NC(=O)CN(C)C2CCCN(c3cccnn3)C2)s1 (centres undefined) | 131.3%
79 | CCC(C)Oc1cc(C(=O)N(c2cccnc2)C(C)C)ccn1 (centres undefined) | -13.41%
80 | CCNC(=O)N1CCCCC1CCNS(C)(=O)=O (centres undefined) | -13.96%
81 | CC(C)Oc1ccccc1OCCN1C(=O)CCNC1=O | 102.7%
82 | COc1cc(C(=O)NC(C)C)nc2c(C)cc(F)cc12 | 104.7%
83 | Cc1nc(CNCc2ccc(OC34CCCN(CC3)C4)cc2)n[nH]1 (centres undefined) | 103.3%
84 | O=C(Cc1cccnc1)NC1COc2ccccc2C1=O (centres undefined) | -10.11%
85 | Cc1cccc(OC2CCN(C(=O)NCc3cc[nH]n3)CC2)c1C | -1.831%
86 | COc1cc(N2CCCC3(CCN(c4cccnc4)C3=O)C2)ncn1.O=C(O)C(F)(F)F (centres undefined) | -87.96%
87 | Cc1noc([C@@H]2C[C@H]3OCC[C@H]3N(S(=O)(=O)N(C)C)C2)n1 | 112.3%
88 | COCCN1CCC(CNC(=O)c2cc(C)cc(C)c2)C1 (centres undefined) | 11.6%
89 | CC1=N[C@@]2(CC[C@@H]3CN(Cc4ccc(C)cc4)C[C@@H]32)C(=O)N1CC1CC1.O=C(O)C(F)(F)F | 104.5%
90 | Cc1cc(NCCS(C)(=O)=O)n2nc(C)cc2n1 | -11.18%
91 | CCN(CC)CCNC(=O)CCc1c(C)nn(-c2ccc(Cl)cc2)c1C | 108.7%
92 | Cc1ccccc1-c1noc(CN2CCC(N3CCNC3=O)CC2)n1 | 89.22%
93 | CC1(C(=O)N2CCN(c3cnccn3)CC2)CNCCO1 (centres undefined) | 114.6%
94 | CCN(C)c1ncnc2c1CCN(C(=O)N(C)C)CC2.O=C(O)C(F)(F)F | -3.614%
95 | Cc1ccc(N2CCCc3sc(C(=O)NCC4CCCO4)nc32)nn1 (centres undefined) | 101.4%
96 | Cc1ccc(CN2CCN(CC3CC3)[C@@H]3CS(=O)(=O)C[C@@H]32)cc1C | -7.096%
97 | O=C1NCCO[C@H]2CN(C(=O)Cc3csc4ccccc34)CC[C@@H]12 | 14.47%
98 | CCc1csc(C2CCCN(C(=O)c3ccc4c(c3)OCO4)C2)n1 (centres undefined) | -10.1%
99 | CN(C)C(=O)N1CC2(CCN(S(C)(=O)=O)CC2)c2ccccc21 | 1.836%
